An excerpt weighted towards active compounds, which were near 2.9% of everything screened.
Myeloid diff 2: compounds promoting myeloid differentiation. ER-HoxA9 myeloid progenitors, lysozyme-GFP differentiation, flow cytometry. calls only at 10 µM. actives 1% (n = 360,000);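 active = normalized GFP-positive differentiation at or above the plate's own cutoff, the solvent-only control mean plus 3 SD; inconclusive = no clear call, values can overlap the other calls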;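 also: cells exposed to compound for four days before flow analysis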
sPLA2-III inh: Inhibits HGIII-sPLA2 liposome hydrolysis, primary screen | QFRET BODIPY PC-A2 liposome hydrolysis, fluorescence | inhibition, % at 12.2 µM | actives 0.56% (n = 370,000) | AID 743126;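 active = inhibition above mean plus 3 SD of compounds lying within the high and low control bounds, cut at about 19% in these data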
ABHD5-PLIN5 inh: blocks binding of human ABHD5 to perilipin-5; inhibition, % at 4 µM; actives 0.78% (n = 360,000); AID 602281; Split G. princeps luciferase complementation, luminescence, 4 h;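 active = inhibition above the mean inhibition across every tested compound plus 3 SD, cut at about 22% in these data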
Target sequence (Q00G26 whole entry, looked up): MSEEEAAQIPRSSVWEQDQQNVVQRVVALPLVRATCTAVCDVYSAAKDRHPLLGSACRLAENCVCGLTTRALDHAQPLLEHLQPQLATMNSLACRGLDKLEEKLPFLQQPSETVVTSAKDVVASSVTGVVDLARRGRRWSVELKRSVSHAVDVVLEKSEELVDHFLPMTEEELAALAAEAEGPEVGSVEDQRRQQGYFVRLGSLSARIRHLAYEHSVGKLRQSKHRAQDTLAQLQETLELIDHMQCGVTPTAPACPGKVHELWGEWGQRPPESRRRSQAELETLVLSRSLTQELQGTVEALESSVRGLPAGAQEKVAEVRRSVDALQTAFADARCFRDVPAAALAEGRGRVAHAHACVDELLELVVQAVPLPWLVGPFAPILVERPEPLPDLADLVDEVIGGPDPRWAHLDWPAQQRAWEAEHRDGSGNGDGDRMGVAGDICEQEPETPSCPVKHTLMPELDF
Target sequence (Q8WTS1 whole entry, looked up): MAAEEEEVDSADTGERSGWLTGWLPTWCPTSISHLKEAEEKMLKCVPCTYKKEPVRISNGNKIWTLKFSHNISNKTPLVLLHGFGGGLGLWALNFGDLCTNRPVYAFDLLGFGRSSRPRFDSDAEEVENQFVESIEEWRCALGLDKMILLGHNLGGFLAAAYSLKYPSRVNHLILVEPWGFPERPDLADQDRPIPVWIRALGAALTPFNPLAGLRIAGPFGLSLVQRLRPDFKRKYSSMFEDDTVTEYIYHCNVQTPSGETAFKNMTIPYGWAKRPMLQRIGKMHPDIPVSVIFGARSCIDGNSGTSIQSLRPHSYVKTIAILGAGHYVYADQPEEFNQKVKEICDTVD
DAGLB inh: blocks human DAGLB lipase activity; HEK293T DAGLB membrane lysate, EnzChek fluorogenic substrate; inhibition, % at 5.17 µM; actives 0.059% (n = 340,000); in the data active = inhibition above about 34%
Rtt109 HAT inh: blocks Candida albicans Rtt109/Vps75 acetyltransferase activity. purified Rtt109/Vps75, ThioGlo CoA-SH fluorescence, 4 h. Q5AAJ8. inhibition, % at 34.9 µM. actives 0.16% (n = 330,000);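 active = inhibition of at least 50% in every replicate; inconclusive = best replicate reaches 50% inhibition but some replicates fall short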
H9c2 protect: protects H9c2 cardiomyocytes from peroxide injury | actives 0.63% (n = 360,000) | protection from H2O2 cell death, % at 20 µM | H2O2 injury protection, ATPLite, 2 h;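 active = compounds giving at least 50% protection of heart cells from peroxide-induced death in the single-dose screen, raw or plate-pattern-corrected value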
Numbers stand for hits; . = inactive; ? = inconclusive; / = no result given; + = active, no number.

SMILES | Myeloid diff 2 | sPLA2-III inh | ABHD5-PLIN5 inh | DAGLB inh | Rtt109 HAT inh | H9c2 protect
NS(=O)(=O)c1cccc(NC(=O)c2cccc(Oc3ccccc3)c2)c1 | + | . | . | . | . | .
O=C(NCc1ccc2c(c1)OCO2)c1ccc(CS(=O)Cc2cccc(Cl)c2)o1 (centres undefined) | . | . | . | . | 52 | .
Cc1c(N=Cc2cc(Br)cc(Br)c2O)cccc1C(=O)O | . | . | . | . | . | 62
CC(C)N1CCc2c(sc(NC(=O)c3ccc(S(=O)(=O)N4CCc5ccccc54)cc3)c2C(N)=O)C1 | + | / | . | . | . | .
O=C(Nc1cccc(C(F)(F)F)c1)c1csc(-c2ccncc2)n1 | . | . | . | . | ? | .
COc1cc(/C=C/c2nc3ccccc3c(=O)[nH]2)ccc1O | . | . | . | . | / | .
CN1CCN(Cc2cccc(Oc3ccc(Cl)cc3)c2)CC1 | / | . | . | . | . | .
CCOC(=O)C1CCN(C(=O)CCc2ccc(S(=O)(=O)NCC(C)C)cc2)CC1 | . | . | . | . | . | .
COc1ccc(/C=C/C(=O)Nc2ccc3nc4n(c(=O)c3c2)CCCC4)cc1 | . | . | . | . | . | .
CCCCCCCCN1C(=O)[C@@H](CC(=O)NCc2ccccc2)C[C@@]2(C(=O)OC)C1=C[C@H](C1CCCC1)O[C@@H]2C | / | . | / | / | / | /
CCCC[n+]1c(C)sc2cc(OC)ccc21 | . | . | . | . | 185.4 | .
CCc1ccc(S(=O)(=O)NCCc2csc(C)n2)s1 | . | . | . | . | . | .
Cc1ccc(-c2cc(C(=O)Nc3cccnc3)c3ccccc3n2)o1 | . | . | . | . | . | .
COc1ccc(-c2cc(NC(C)=O)c3ncc(-c4ccc(OC)c(OC)c4)n3c2)cc1OC | . | . | . | / | / | 66.8
Cc1ccc(NC(=O)c2cc(N3C(=O)C=CC3=O)ccc2N2CCOCC2)cc1Cl | . | . | . | . | . | .
Cc1ccc(-c2c[n+]3c(n2-c2ccccc2)CCC3)cc1 | ? | . | . | . | . | .
O=C(CCCCl)N1CCc2[nH]c3ccccc3c2C1 | . | . | . | . | . | .
CCOCCCNc1nc2c(C)cccn2c(=O)c1/C=C1\SC(=S)N(C(C)CC)C1=O (centres undefined) | + | . | . | . | . | .
O=C(O)/C=C\C(=O)Nc1ccc(Oc2ccccc2)cc1 | . | . | . | . | . | .
Cn1cc(C2=C(c3ccc(Cl)cc3Cl)C(=O)NC2=O)c2ccccc21 | + | . | . | . | . | .
O=C(c1ccccc1)c1ccc2nc(-c3ccco3)c(-c3ccco3)nc2c1 | . | . | 29 | . | . | .
CC(C)n1c(O)c(N=NC(=O)CNC(=O)Cc2ccc(Cl)cc2)c2ccccc21 | . | . | . | . | . | .
CC1(C)CC(=O)C(C=Nc2ccc(O)cc2)=C(O)C1 | . | . | . | . | . | .
COC(=O)c1ccc2c(=O)[nH]c(COC(=O)c3[nH]c(C)c(C(C)=O)c3C)nc2c1 | . | . | . | . | . | 72
CSCCC(NS(=O)(=O)c1ccc2ccccc2c1)C(=O)OCC(=O)c1ccc(C(C)C)cc1 (centres undefined) | + | . | . | . | . | .
SMILES | Myeloid diff 2 | sPLA2-III inh | ABHD5-PLIN5 inh | DAGLB inh | Rtt109 HAT inh | H9c2 protect
COc1cc(C(=O)Nc2nc(-c3cccs3)cs2)cc(OC)c1OC | . | . | . | . | . | 81
CSc1nc2sc3c(c2c(=O)[nH]1)CCC3 | . | . | . | . | . | 52
COC(=O)C1CCN(C(=O)COC(=O)c2cc(-c3ccccc3)nc3ccc(OC)cc23)CC1 | + | / | . | . | . | .
Cc1cccn2c(=O)c(C=Nc3ccccc3)c(NCc3ccco3)nc12 | . | / | . | . | . | .
Cc1cccc2sc(NC(=O)c3ccc(OCC4CCCO4)cc3)nc12 (centres undefined) | . | . | . | . | . | .
CCCCNC(=O)c1cc2nc(-c3ccccc3)cc(C(F)(F)F)n2n1 | . | . | . | . | . | .
C#CCOCCOCCOCCNc1nc(N2CCN(C(=O)CCCCCCCCCCNC(=O)[C@@H](CCC(=O)O)n3cc(CCCCCN)nn3)CC2)nc(N2CCN(C(=O)CCCCCCCCCCNC(=O)[C@H]([C@@H](C)CC)n3cc(CCCCCN)nn3)CC2)n1 | . | / | 51.2 | . | . | .
CC(=O)Nc1ccc(S(=O)(=O)Nc2ccc(Cl)nn2)cc1 | . | . | . | . | . | .
CCCCN(C/C=C/c1ccccc1OC)Cc1ccccc1 | . | . | . | . | 64.1 | .
COc1ccc(NC(=O)CSc2nc(C3CC3)nc3ccccc23)cc1 | + | . | . | . | . | .
O=C(CNC(=O)c1cccs1)c1ccc(Cl)cc1 | . | . | . | . | . | .
CC(=O)Nc1ccc2cc3ccc(NC(C)=O)cc3nc2c1 | + | . | . | . | . | .
CCN1C/C(=C/c2ccc(N3CCOCC3)cc2)C(=O)/C(=C/c2ccc(N3CCOCC3)cc2)C1 | ? | . | 58.4 | . | . | .
CC(C)(C)c1ccc(OCCCC(=O)Nc2ccc(S(N)(=O)=O)cc2)cc1 | + | . | . | . | . | .
c1coc(-c2nnc3sc(Cc4cccs4)nn23)c1 | . | . | . | . | . | 64.8
Cc1cccc(NC(=O)CCc2nc3sc4c(c3c(=O)[nH]2)CCCC4)c1 | . | . | . | . | . | .
CCN(C[C@H]1N[C@@](CC)(C(=O)OC)[C@H]2C(=O)N(Cc3ccccc3)C(=O)[C@@H]12)C(=O)Nc1ccc(OC)cc1 | + | . | . | . | . | .
O=c1[nH]c(=O)n([C@H]2C[C@H](O)[C@@H](CO)O2)cc1C(F)(F)F | + | . | . | . | . | .
Cc1ccc(S(=O)(=O)N/N=C/c2cccn2-c2ccc(Cl)cc2)cc1 | . | . | . | . | . | .
COc1cc2c(c(OC)c1OC)C(=O)CO2 | . | . | . | . | . | .
CC(C)(C)OC(=O)C[C@H]1C/C=C\C[C@H](CC(=O)N[C@H](CO)Cc2ccccc2)C(=O)N[C@H](Cc2ccccc2)COC1=O | . | . | . | . | . | 58
CCOc1cccc(=O)c2c(C)n(CC(=O)c3ccccc3)c(C)c12 | . | . | . | . | . | .
CCOC(=O)Cc1csc(NC(=O)NC2(C(F)(F)F)Oc3cc(Cl)c(Cl)cc3O2)n1 | . | . | . | . | . | 56.7
CC(=O)c1c(C)[nH]c(C(=O)OCC(=O)NCc2ccc3c(c2)OCO3)c1C | + | . | . | . | . | .
COc1ccc(C(=O)NNC(=O)CCc2nc3ccccc3c(=O)[nH]2)cc1 | . | . | . | . | . | 64
Nc1nc(-c2ccccc2)cs1 | . | . | . | . | . | .
O=C(NCCN1CCN(C(=O)c2ccc(F)cc2)CC1)C(=O)NCc1ccccc1 | . | . | . | . | . | .
Cc1ccc(S(=O)(=O)N(CC(=O)NCCC2=CCCCC2)Cc2ccccc2F)cc1 | . | . | . | . | . | .
CC(C)OC1(c2ccccc2)OC(=O)c2ccccc21 (centres undefined) | . | . | . | . | . | .

Screens: PubChem BioAssay, several laboratories
